Measurements reported in PubChem BioAssay.
Active and inactive are the calls of the source. No rule for the calls is given here.

experiment: inhibition of 3D7 malaria parasite growth – strain 3D7 (AID 2306);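 also: 0% = DMSO wells and 100% = chloroquine plus artemisinin control wells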; details: P. falciparum 3D7 erythrocytic growth, LDH absorbance, 72 h; at 2 µM; hits give high values

Growth inhibition, active:
COc1cc2c(cc1C(F)(F)F)N(C(=O)Nc1cc(F)c(F)c(-c3cccnc3)c1)CC2 90%
CCCn1cc2c(ccc3nc(N)nc(N)c32)n1 95%
Oc1ccc2[nH]c(-c3cccs3)nc2c1CN1CCC(N2CCCC2)CC1 100%
CN1Cc2cc(NC(=O)/C=C/c3ccccc3Cl)ccc2C(C)(C)C1 99%
CN(C)CCOc1ccc2[nH]c(-c3cccc(OCc4ccccc4)c3)nc2c1C#N 100%
O=C(NC1CCN(Cc2ccccc2O)C1)c1cccc(C(F)(F)F)c1 (stereo not given) 98%
Cc1cc(NN=Cc2ccc(Cl)cc2)c2ccc(F)cc2n1 100%
O=C(CCCC(=O)Nc1ccc(C2=NCCN2)cc1)Nc1ccc(C2=NCCN2)cc1 91%
O=C(NC1CCCCN(Cc2ccc3c(c2)OCCO3)C1)c1cc(-c2ccccc2F)cs1 (stereo not given) 92%
CC(=O)N1CCC(C(=O)Nc2ccc(-c3cccc(-c4nc5ccc(C(F)(F)F)cc5[nH]4)c3)cc2)CC1 88%
O=[N+]([O-])c1ccccc1C=NNc1c2c(nc3ccccc13)CCCC2 97%
CCNc1cc(C(=O)N[C@@H](Cc2ccccc2)[C@H](O)CNCc2cccc(-n3ccnc3)c2)cc(N2CCCC2=O)c1 99%
Cc1cccc2[nH]c(-c3ccc(-c4ccc(CN5CCC(C(N)=O)CC5)cc4)s3)nc12 97%
Cc1cccc2[nH]c(-c3ccc(-c4cccc(C(=O)N5CCCCC5C(C)O)c4)s3)nc12 (stereo not given) 101%
COc1ccc2ncc(F)c([C@H](O)CN3CCC(NCc4cc5c(cn4)OCCO5)CC3)c2c1 101%
C[C@@H]1CN(c2cnn(C/C=C/c3ccc(NC(=O)c4ccc5nonc5c4)cc3)c(=O)c2Cl)C[C@H](C)N1 94%
Cc1cccc2[nH]c(-c3ccc(-c4cccc(CNCc5cccc(N)c5)c4)cc3)nc12 101%
CN(C)CC(=O)Nc1ccc(Nc2nccc(NCC(O)c3ccccc3)n2)cc1 (stereo not given) 95%
S=C(NN=Cc1ccccn1)Nc1ccc(Cl)c(Cl)c1 98%
O=C(n1c(-c2cc3ccccc3n2C(=O)C(F)(F)F)cc2ccccc21)C(F)(F)F 94%
N#Cc1ccc(NC(=O)Nc2ccc3c(c2)CCN(C2CCC2)CC3)cc1 96%
c1csc(-c2ccc3c(c2)CC(NCc2c[nH]c4cnccc24)C3)c1 (stereo not given) 100%
CCOc1ccc(-c2nonc2NC(=O)c2ccc(OC(C)C)cc2)cc1OCC 100%
O=C(Nc1ccc(Cl)cc1)Nc1ccc2nonc2c1 94%
CC(=O)c1ccc(NC(=O)C2c3ccccc3C(=O)N(CC(C)C)C2c2cccs2)cc1 (stereo not given) 99%
CC(C)(C)c1ccc(CN2CCC(CNC(=O)c3cc(-c4cccc(F)c4)cs3)C2)cc1 (stereo not given) 100%
CCCNC(=O)C1CCN(C(c2ccccc2)c2ccc(Cl)c(Cl)c2)CC1 (stereo not given) 90%
Cc1cccc2[nH]c(-c3ccc(-c4ccc(CNCC5CCCO5)cc4)s3)nc12 (stereo not given) 100%
CN1CCN(c2cccc(-c3nnc(-c4ccc(OCC(=O)NCc5ccc(C(F)(F)F)cc5)c([N+](=O)[O-])c4)o3)c2)CC1 90%
COc1ccc(NC(=O)[C@H](CC(C)C)Nc2ccnc(Nc3ccccc3)n2)cc1 92%
CCCCN(C)CC#Cc1ccc(-c2ccc3[nH]c(C)c(Br)c(=O)c3c2)cn1 98%
Clc1ccc(-n2cnc3c(Nc4ccc(Oc5ccccc5)cc4)ncnc32)cc1Cl 99%
CCCCNc1nc(NCCCC)c2c(C)c(Cc3ccccc3)c(NCCCC)nc2n1 95%
O=c1cc(NCCCNCc2cc(C(F)(F)F)ccc2F)[nH]c2ccccc12 94%
COc1ccc(NC(=O)[C@H](Cc2ccccc2)Nc2cc(C)nc(NCCc3ccc(F)cc3)n2)cc1 101%
O=C(NCCN1CCCC1)c1ccc(-c2ccc(-c3nc4ccc(C(F)(F)F)cc4[nH]3)s2)cc1 97%
COc1ccc2sc(CNCCCNc3cc(=O)c4ccccc4[nH]3)c(Cl)c2c1 85%
CCc1cn2c3c(cc(C(=O)N[C@@H](Cc4ccccc4)[C@H](O)CNCc4ccccc4)cc13)N(C)S(=O)(=O)CC2 98%
CS(=O)(=O)N(c1ccc(F)cc1)c1cc(C(=O)N[C@@H](Cc2ccccc2)[C@H](O)CNCc2cccc(C(F)(F)F)c2)cc(N2CCCC2=O)c1 91%
CC(C)(CNCc1ccc(C(F)(F)F)cc1)c1nc(-c2ccc(Cl)c(O)c2)c(-c2ccncc2)[nH]1 101%
